KCNH2 WT inh: qHTS for Inhibitors of KCHN2 3.1: Wildtype qHTS | U2OS, BacMam KCNH2, thallium flux FluxOr; hits give low values | activity change, % at 1.84 µM | Voltage-gated inwardly rectifying potassium channel KCNH2 (Homo sapiens), Q12809 | AID 720551, 2013 | 0.37% of 340,000 active;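 active means maximum activity change below -70%; inconclusive means maximum activity change between -70% and -50%; inactive means maximum activity change above -50%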
Target sequence (Q12809 whole entry, looked up): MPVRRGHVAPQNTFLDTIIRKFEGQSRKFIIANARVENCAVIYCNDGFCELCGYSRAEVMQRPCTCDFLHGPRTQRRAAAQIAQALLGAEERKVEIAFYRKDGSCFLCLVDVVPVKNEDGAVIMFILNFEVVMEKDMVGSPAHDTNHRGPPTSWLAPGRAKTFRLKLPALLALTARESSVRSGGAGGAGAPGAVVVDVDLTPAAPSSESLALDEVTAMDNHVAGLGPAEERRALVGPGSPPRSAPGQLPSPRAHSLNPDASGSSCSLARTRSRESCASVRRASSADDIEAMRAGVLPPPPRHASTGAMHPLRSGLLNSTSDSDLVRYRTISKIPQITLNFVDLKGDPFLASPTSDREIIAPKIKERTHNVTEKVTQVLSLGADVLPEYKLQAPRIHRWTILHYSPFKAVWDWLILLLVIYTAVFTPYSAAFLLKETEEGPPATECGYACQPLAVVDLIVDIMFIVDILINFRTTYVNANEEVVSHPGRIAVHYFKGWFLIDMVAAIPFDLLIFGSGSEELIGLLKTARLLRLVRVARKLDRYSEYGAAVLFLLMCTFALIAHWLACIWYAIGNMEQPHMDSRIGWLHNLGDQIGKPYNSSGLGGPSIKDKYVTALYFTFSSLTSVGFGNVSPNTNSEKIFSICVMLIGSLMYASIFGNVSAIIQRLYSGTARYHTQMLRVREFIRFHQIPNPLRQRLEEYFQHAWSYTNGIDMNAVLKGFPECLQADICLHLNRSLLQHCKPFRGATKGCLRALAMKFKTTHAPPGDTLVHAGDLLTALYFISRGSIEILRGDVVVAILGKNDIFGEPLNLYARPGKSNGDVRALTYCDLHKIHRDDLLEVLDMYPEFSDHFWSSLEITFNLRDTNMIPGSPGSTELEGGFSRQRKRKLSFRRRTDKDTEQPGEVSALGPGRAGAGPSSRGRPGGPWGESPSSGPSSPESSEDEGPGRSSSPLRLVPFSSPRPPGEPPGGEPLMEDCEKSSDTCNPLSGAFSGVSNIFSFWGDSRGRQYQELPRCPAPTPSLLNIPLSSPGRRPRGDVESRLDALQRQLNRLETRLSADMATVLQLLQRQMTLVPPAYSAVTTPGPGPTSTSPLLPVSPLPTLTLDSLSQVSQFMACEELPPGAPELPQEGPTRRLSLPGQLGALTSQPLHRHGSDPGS
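U2OS cells transduced with wild-type KCNH2 virus are loaded with FluxOr dye for 45 min, and thallium flux is measured in kinetic reads before and after stimulation buffer. Rate constants are normalized to DMSO controls.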
TRHR agonist: qHTS for Small Molecule Agonists and Allosteric Enhancers of Human TRH Receptor: Primary Screen for Agonists; Thyrotropin-releasing hormone receptor (Homo sapiens), P34981; TRHR cells, calcium flux fluo-8, FDSS agonist mode; activation, % at 2 µM; 0.18% of 360,000 active; AID 493084, 2011; in the data active means activation above about 30%
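In this calcium-flux screen, cells bearing human TRHR are dye-loaded with fluo-8, baselined for 10 cycles, then exposed to library compounds; positive kinetic calcium responses during the agonist phase mark hits, with TRH as control.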
TRPML1 agonist: qHTS for Agonists of the Human Mucolipin Transient Receptor Potential 1 (TRPML1). Mucolipin-1 (Homo sapiens), Q9GZU1. TRPML1-expressing cells, Ca2+ dye fluorescence, FDSS. activation, % (test concentration not listed). 0.12% of 410,000 active. AID 624414, 2012; in the data active means activation above about 50%; inconclusive means mostly about 30% to 49%
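Kinetic FDSS Ca2+ read in Tet-induced TRPML1-DL cells (ABD Ca8 dye plus quencher, 45-90 min RT loading): baseline, then compound, then 110 s agonist window; EC80 agonist 54-4 at 4uM final added afterwards for a 110 s antagonist window.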
TRHR PAM: qHTS for Small Molecule Agonists and Allosteric Enhancers of Human TRH Receptor: Primary Screen for Enhancers; Thyrotropin-releasing hormone receptor (Homo sapiens), P34981; TRHR cells, fluo-8 calcium fluorescence, EC20 TRH enhancement; enhancement, % at 2 µM; 0.66% of 360,000 active; in the data active means enhancement above about 30%
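Enhancer read-out: after compound pinning and an initial kinetic agonist-mode read, an EC20 of TRH (10 nM final) was injected and fluo-8 calcium signal (Ex 480/Em 530) followed at 1 s/cycle for 100 cycles in TRHR-expressing cells.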
KCNH2 3.1 inh: qHTS for Inhibitors of KCHN2 3.1: Mutant qHTS; Potassium voltage-gated channel subfamily H member 2, brain isoform KCNH2 3.1 (human); U2OS KCNH2 3.1, thallium flux FluxOr; hits give low values; activity change, % (tested at about 1.8 µM); 0.95% of 340,000 active; AID 720553, 2013;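 active means maximum activity change below -70%; inconclusive means maximum activity change from -70% to -50%; inactive means maximum activity change above -50%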;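 further: thallium influx rate constant from kinetic fluorescence after stimulation buffer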
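Channel expression came from 3.1 mutant virus (1.77 x 10^8 /mL) applied to suspended U2OS cells for 4 h. Flux was tracked with FluxOr dye plus Red40 quencher, and kinetic rate constants normalized to controls.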
TRPML1 blocker: qHTS for Inhibitors of the Human Mucolipin Transient Receptor Potential 1 (TRPML1); 0.02% of 390,000 active; TRPML1-inducible cells, Ca2+ dye fluorescence, FDSS; hits give low values; inhibition of EC80 agonist-evoked calcium signal; activity change, negative = inhibition, % (concentration not given with the values); AID 624415, 2012; in the data active means activity change below about -50%; inconclusive means between about -30% and that limit;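 further: stimulus is agonist 54-4 at its EC80 concentration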
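Calcium fluorescence in TRPML1-DL cells induced overnight with Tet: a 110 s read after compound pin addition, then a 110 s antagonist read after challenge with 54-4 at 4 uM final (EC80).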
Large screens that a line does not name were inactive; ! = a repeat was not active. An excerpt weighted towards active compounds, which were near 1.7% of everything screened.

O=S(=O)(c1ccc(Cl)cc1)c1nc(-c2cccc(Br)c2)oc1NCc1ccccc1	TRHR PAM 31 (no result: KCNH2 WT inh, KCNH2 3.1 inh)
CCCN1CCC(=O)N([C@H](CSc2ccc(C)cc2)Cc2ccccc2)CC1	KCNH2 3.1 inh -101
O=C(CC(=O)Nc1cc(Cl)ccc1Cl)Nc1cc(Cl)ccc1Cl	none
O=C(CSc1nc(=O)n(CCCN2CCOCC2)c2c1CCC2)Nc1ccc([N+](=O)[O-])cc1	none
Cc1cc(C)cc(OC(C)C(=O)Nc2nonc2-c2ccc(Br)cc2)c1 (centres undefined)	none (no result: KCNH2 WT inh, KCNH2 3.1 inh)
O=C(CCCNC(=O)/C(=C/c1ccc(F)cc1)NC(=O)c1ccccc1)OCc1ccccc1	KCNH2 WT inh -138
CCCNC(=O)N(C)C[C@@H]1Oc2ncc(-c3ccncc3)cc2C(=O)N([C@H](C)CO)C[C@@H]1C	none (no result: TRHR agonist, TRPML1 agonist, TRHR PAM, TRPML1 blocker)
CN(CC(=O)Nc1ccc(Cl)cc1)C(=O)C1CCCC1	none
C#CCN1C(=O)S/C(=C\c2ccc(-c3ccc(Cl)c(C(=O)O)c3)o2)C1=O	TRHR PAM 32 (no result: TRPML1 agonist, TRPML1 blocker)
Cc1ccc(Nc2c([N+](=O)[O-])c(=O)oc3ccccc23)cc1C	KCNH2 3.1 inh -75
COc1ccccc1/C=C/CN1CCC(Oc2cc(C(=O)NC3CC3)ccc2OC)CC1	KCNH2 WT inh -120, KCNH2 3.1 inh -101
O=C1/C(=C\c2ccc(O)cc2)SC(=S)N1/N=C/c1ccc(O)cc1	TRHR agonist 52
Cc1nc(N)sc1C(=O)N1N=N1	none
COc1ccc(CNC(=O)COc2ccc(S(=O)(=O)N3CCCCC3)cc2)cc1	KCNH2 WT inh -130.7
CCOC(=O)C1CCN(C(=O)c2c(-c3ccccc3)noc2C)CC1	KCNH2 3.1 inh -75
O=C(Nc1ccc(S(=O)(=O)N2CCOCC2)cc1)c1ccc(Cl)cc1Cl	none
CCn1cc(C2=NC(c3ccccc3)CO2)c2ccccc21 (centres undefined)	none
CC(C)NC(=O)NC(=O)COC(=O)c1cc(S(=O)(=O)N2CCCCC2)ccc1N1CCOCC1	none
Cc1ccc(-c2nnc(-n3nc(C)cc3C)c3ccccc23)cc1	TRHR PAM 30
CCCN1CCC(=O)N([C@H](CO)Cc2ccccc2)CC1	none
O=C(NCCCn1ccnc1)/C(=C/c1ccccc1)NC(=O)c1ccccc1	KCNH2 WT inh -137, KCNH2 3.1 inh -113
O=C(c1c(F)cccc1F)N1CCCc2ccccc21	TRHR PAM 32
Cc1c(NC(=O)COC(=O)c2c3c(nc4ccccc24)CCCC3)c(=O)n(-c2ccccc2)n1C	none
CC1CCN(C(=S)NC(=O)c2cccc([N+](=O)[O-])c2)CC1	none
CC(=O)Nc1ccc(NC(=O)COC(=O)/C(=C/c2ccccc2)n2nnnc2C)cc1	none
Cn1c(O)c(C=NCCCCCC(=O)O)c(=O)n(C)c1=O	none (no result: TRHR agonist, TRPML1 agonist, TRHR PAM, TRPML1 blocker)
CC(C)NS(=O)(=O)c1ccc(OCC(=O)Nc2cccc(F)c2)cc1	TRHR PAM 32
CN(Cc1ccc(C(C)(C)C)cc1)C(=O)c1ccc2c(c1)OCO2	none
NNC(=O)CN1C(CN2CCOCC2)=Nc2ccc(Br)cc2C1c1ccccc1 (centres undefined)	KCNH2 3.1 inh -73.2
CC(OCc1ccccc1)C(NC(=O)OC(C)(C)C)C(=O)NC1COC2CC(n3cc(F)c(=O)[nH]c3=O)OC12 (centres undefined)	none (no result: KCNH2 WT inh, TRHR agonist, TRHR PAM, KCNH2 3.1 inh)
CC1(C(=O)NS(=O)(=O)C2CC2)CCCN(C(=O)COCc2ccccc2)C1 (centres undefined)	none (no result: KCNH2 WT inh, TRHR agonist, TRHR PAM, KCNH2 3.1 inh, TRPML1 blocker)
CCc1ccc(-c2nc(CN3CCC(C(=O)NCCN(CC)c4ccccc4)CC3)c(C)o2)cc1	KCNH2 3.1 inh -112
CCOc1ccc(CN(C)CC(O)COC(c2ccc(OC)cc2)c2ccc(OC)cc2)cc1 (centres undefined)	KCNH2 WT inh -85, KCNH2 3.1 inh -93
COc1cc(/C=N/NC(=O)c2cccnc2)ccc1OCC(=O)N1CCOCC1	TRHR PAM 33
O=C(Nc1ccc2c(c1)nc1n2CCN(Cc2ccccc2)C1)NC1CCCCC1	KCNH2 3.1 inh -85
Cc1ccc(NC(=O)C(C)OC(=O)/C=C/c2ccccc2)cc1 (centres undefined)	none
CCN1C(=O)C(=CC=CN(C)c2ccccc2)SC1=S	KCNH2 WT inh -72, TRPML1 agonist inconclusive (no result: TRHR agonist, TRHR PAM)
Cc1ccc(C(=O)NNC(=S)NC(=O)c2ccccc2)cc1	none (no result: TRHR agonist, TRHR PAM)
COc1cc(/C=C2\SC(=O)N(CC(=O)Nc3ccccc3F)C2=O)cc(Cl)c1O	TRHR agonist 101, TRPML1 agonist inconclusive
Cc1c(S(=O)(=O)NC2CCCCCC2)c(=O)n(C)c(=O)n1C	none
CCCNC(=O)c1cc(C2CCCN(S(=O)(=O)c3cccs3)C2)on1 (centres undefined)	none (no result: KCNH2 WT inh, TRHR agonist, TRHR PAM, KCNH2 3.1 inh, TRPML1 blocker)
Cc1cc2c(s1)c1cnn(Cc3cc(F)c(F)c(F)c3)c(=O)c1n2C	none (no result: KCNH2 WT inh, TRPML1 agonist, KCNH2 3.1 inh, TRPML1 blocker)
N#C/C(=C\c1ccc(-c2ccc(F)cc2F)o1)c1nc2ccccc2[nH]1	TRHR agonist 78, TRPML1 agonist inconclusive (no result: KCNH2 WT inh, KCNH2 3.1 inh)
Cc1oc(-c2ccccc2)nc1Cn1c(=O)cc(-c2ccccc2)c2c(C)nn(C)c21	none (no result: KCNH2 WT inh, KCNH2 3.1 inh)
C=CCNC(=O)c1onc(CSc2ccccc2F)c1C(=O)O	none (no result: KCNH2 WT inh, KCNH2 3.1 inh)
COCCN(Cc1ccccc1)C(=O)c1ccc(C(=O)c2ccccc2)cc1	none
COc1ccc(CCN(CC(=O)NCc2ccc(F)cc2)C(=O)c2snc(C(N)=O)c2N)cc1OC	none
N#C/C(=C\c1ccc([N+](=O)[O-])o1)c1nc2ccccc2[nH]1	none
CC[n+]1c(/C=C2/C=C(C)CC(C)(C)C2)sc2ccc(OC)cc21	KCNH2 WT inh -71.2
CCn1cc(C2=NC(C)CO2)c2ccccc21 (centres undefined)	KCNH2 3.1 inh -71
O=C(Cn1cnc([N+](=O)[O-])c1)Nc1ccccc1C(F)(F)F	KCNH2 WT inh -74
CC(C)n1nnnc1SCC(=O)N1N=C(c2cccs2)CC1c1cccs1 (centres undefined)	none
CCOC(=O)/C(=C\c1ccc(OC(F)F)cc1)C1=Nn2c(nnc2-c2ccc(Cl)cc2)SC1	KCNH2 WT inh -78, KCNH2 3.1 inh -70
C=CCN(CC=C)C(=S)NC(=O)c1ccc(OC)cc1	none
COc1ccc(S(=O)(=O)NCCC(=O)NCc2ccc(F)cc2)cc1	KCNH2 3.1 inh -79.6
